High-throughput results deposited in PubChem by The Scripps Research Institute Molecular Screening Center.
MOR-DOR inv ag: mu-delta opioid heterodimer inverse agonism; cell-based MOR-DOR heterodimer luminescence; inhibition, % at 9.3 µM; 340,000 tested, 0.21% active; AID 504357; in the data active means inhibition above about 22%, passing the limit was not always enough;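 further: 0% = cells with DMSO and 100% = wells without cells with DMSO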
HTR5A inv ag: inverse agonist of human HTR5A in OPRM1-OPRD1 counter-screen; P47898; HTR5A cell line, luminescence, inverse agonism; inhibition, % at 9.3 µM; 340,000 tested, 0.083% active; AID 504634; in the data active means inhibition mostly above about 23%, no sharp cut-off; inactive means mostly below about 18%;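 further: 0% = cells with DMSO and 100% = no-cell wells with DMSO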
Target sequence (P47898 whole entry, looked up): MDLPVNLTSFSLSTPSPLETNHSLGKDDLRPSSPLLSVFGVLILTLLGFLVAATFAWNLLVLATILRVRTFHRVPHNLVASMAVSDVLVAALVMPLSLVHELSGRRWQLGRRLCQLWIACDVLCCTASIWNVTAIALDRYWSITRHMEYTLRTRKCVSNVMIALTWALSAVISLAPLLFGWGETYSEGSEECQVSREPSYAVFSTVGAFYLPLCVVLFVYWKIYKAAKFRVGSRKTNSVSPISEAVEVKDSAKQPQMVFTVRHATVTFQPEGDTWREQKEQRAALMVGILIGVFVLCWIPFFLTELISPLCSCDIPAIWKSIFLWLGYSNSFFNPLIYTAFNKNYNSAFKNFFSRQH
MsrA inhibitor: inhibitors of bovine MsrA; purified bovine MsrA, absorbance read-out; inhibition, % at 15.5 µM; 360,000 tested, 0.75% active; AID 651718; in the data active means inhibition above about 4.5%;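 further: 0% = vehicle wells with enzyme and 100% = reference inhibitor wells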
MsrA act: activators of bovine methionine sulfoxide reductase A; purified bovine MsrA, absorbance read-out; activation, % at 10.6 µM; 360,000 tested, 0.3% active; in the data active means activation above about 7.5%;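 further: 0% = vehicle and 100% = reference activator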
MOR-DOR ag: agonists of human mu-delta opioid receptor heterodimerization; P35372+P41143; cells, OPRM1-OPRD1 heterodimerization, luminescence; activation, % at 9.3 µM; 340,000 tested, 0.3% active; in the data active means activation above about 18%;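 further: 0% = vehicle-treated cells and 100% = reference agonist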
HTR5A ag: counter-screen for OPRM1-OPRD1 agonists: human HTR5A agonism | 340,000 tested, 0.61% active | HTR5A agonist assay, luminescence, cell-based | activation, % at 9.3 µM; in the data active means activation mostly above about 9.5%, no sharp cut-off; inactive means mostly below about 7.6%;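 further: 0% = cells with vehicle only and 100% = reference agonist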
* marks the source's active call; other numbers are inactive results; . = no result shown. Shown are actives, neighbours in structure and some others; about 1.9% of the full set was active somewhere.

SMILES	MOR-DOR inv ag	HTR5A inv ag	MsrA inhibitor	MsrA act	MOR-DOR ag	HTR5A ag
Cc1ccc(/C=C/C(=O)OCC(=O)NCc2ccccc2)o1	3	0	4	-6	0	3
COc1cc(C(=O)Nc2cccc(S(=O)(=O)N3CCCC3)c2)c([N+](=O)[O-])cc1OC	18	14	4.6*	-2	-3	-6
CCS(=O)(=O)N1Cc2ccccc2CC1C(=O)N(C)CC(=O)Nc1cccc(F)c1 (stereo not given)	6	12	-1	-1	-1	9.9*
CC1CN(c2nn3c(=O)c4ccccc4nc3c3ccccc23)CC(C)O1 (stereo not given)	6	-36	1	9.7*	-1	1
NC(=O)c1ncn([C@@H]2O[C@H](C(=O)N[C@H](Cc3ccccc3)C(=O)N3CCN(c4ccc(Cl)cn4)CC3)[C@@H](O)[C@H]2O)n1	.	.	1	.	.	.
Cc1ccc(-c2nnc(-c3ccccc3Br)o2)cc1	-19	2	0	-3	4	0
CCc1ccc(S(=O)(=O)/N=C2/C=C(Sc3ncn[nH]3)C(=O)c3ccccc32)cc1	-143	17	.	7	30*	4
Nc1nc(=S)c2ncn(C3CCCCC3)c2[nH]1	16	18	4.6*	3	-3	-5
Cc1cc2nc(-c3ccc[nH]c3=O)n(Cc3ccc(F)cc3)c2cc1C	11	-11	2	-6	-2	3
Cc1ccc(C)c(-n2sc3ccc(F)cc3c2=O)c1	5	12	1	13*	-1	-4
O=C(NCc1cccc(F)c1F)C1CCC(=O)N(C2CC2)C1 (stereo not given)	18	4	1	-6	-5	10*
N#Cc1ccc(Nc2nc(-c3ccc(O)cc3O)cs2)cc1C(F)(F)F	-23	-27	.	-3	4	13*
C[C@@H]1CN([C@@H](C)CO)C(=O)CCCn2cc(nn2)CO[C@H]1CN(C)C(=O)c1ccncc1	.	.	0	.	.	.
CC(C)(C)NC(=O)C(C1CC1)n1c(=O)c(-c2ccco2)nc2ccccc21 (stereo not given)	.	.	0	.	.	.
Cc1onc(C(=O)N2CCN(C(c3ccccc3)c3ccccc3)CC2)c1[N+](=O)[O-]	-81	-33	0	1	16	13*
COC(=O)C1=C(C)N(C)C(=NCc2ccc(OC)cc2)NC1c1ccc(Cl)cc1 (stereo not given)	.	.	0	.	.	.
CN1C(=O)[C@@]2(O[C@H]3C=CC=CN3C3=C2C(=O)CCC3)c2cccc(Br)c21	.	.	1	.	.	.
CC(=O)Nc1sc(N/N=C/c2ccccc2)nc1-c1ccc(C)cc1	-3	4	0	0	1	13*
COc1ccc(CN2C(=O)C(C)Nc3ncnc(N4CCN(c5ccccc5)CC4)c32)cc1 (stereo not given)	50*	42*	-1	-3	-11	-13
Cc1ccc(-n2c(=O)c3ccc(C(=O)NCc4ccco4)cc3n(Cc3ccccc3C#N)c2=O)cc1	35*	37*	-1	0	-7	-10
COC(=O)[C@]12C[C@H](CC(=O)N3CCN(C(=O)c4ccco4)CC3)C(=O)N(Cc3ccccc3)C1=C[C@H](C(C)C)O[C@@H]2C1CC1	.	.	0	.	.	.
C=CCOC(=O)C1=C(C)OC(N)=C(C#N)C1c1ccc2c(c1)OCO2 (stereo not given)	0	23	0	-2	0	-3
COc1cc(/C=C(\C#N)c2nnc(N3CCOCC3)n2-c2ccccc2)ccc1O	-1	-16	4.6*	-10	0	4
O=C1NC(c2ccccc2)C(C(=O)c2cccs2)C(O)(C(F)(F)F)N1 (stereo not given)	15	-26	0	1	-3	11
O=C(C(=O)N1CCN(C(=O)C2CCCC2)CC1)c1cccc(C(F)(F)F)c1	.	.	0	.	.	.
SMILES	MOR-DOR inv ag	HTR5A inv ag	MsrA inhibitor	MsrA act	MOR-DOR ag	HTR5A ag
COc1cc(OC)c(-c2sc(Nc3ccccc3)n[n+]2-c2ccc(F)cc2)cc1OC	9	-18	4.6*	-11	-2	7
Nc1cccc(Nc2nc(OC(C(F)(F)F)C(F)(F)F)nc(OC(C(F)(F)F)C(F)(F)F)n2)c1	-56	-10	0	2	10	12*
COc1ccc(CN(C)C(=O)[C@H]2O[C@@H](n3ccc(N)nc3=O)[C@H](O)[C@@H]2O)cc1OC	.	.	1	-3	.	.
O=C(N/N=C/c1ccc([N+](=O)[O-])cc1)c1cc(-c2ccc3c(c2)OCO3)n[nH]1	2	-8	-2	-11	0	13*
O=C(NCc1ccc2c(c1)OCO2)C1CC(=O)N(CCc2ccccc2)C1 (stereo not given)	9	8	1	-1	-1	-3
O=C(CCCCCn1c(=S)[nH]c2ccc(N3CCOCC3)cc2c1=O)NCc1ccccc1Cl	-35	-12	1	-4	7	0
